# High-throughput results (PubChem)
# ClpP mod = qHTS Assay for Activators of ClpP; ATP-dependent Clp protease proteolytic subunit (Bacillus subtilis (strain 168)), P80244; purified B. subtilis ClpP, FRET peptide cleavage, 20 min; Potency, µM (top dose mostly 57.5 µM), for the others: at the highest dose activity change, negative = active; 340,000 compounds, 1.9% hits; AID 651965, 2013; active = well fitted falling curve with a large enough effect; inconclusive = small, poorly fitted or top-dose-only effect; inactive = no such curve, though single readings can be large or run the other way; also: potency is read from the fitted curve at half-maximal effect; the source files actives as falling curves though it sought activators and does not explain the sign; nearly all actives have a fitted effect of over 65% in size
# Target sequence (P80244 whole entry, looked up): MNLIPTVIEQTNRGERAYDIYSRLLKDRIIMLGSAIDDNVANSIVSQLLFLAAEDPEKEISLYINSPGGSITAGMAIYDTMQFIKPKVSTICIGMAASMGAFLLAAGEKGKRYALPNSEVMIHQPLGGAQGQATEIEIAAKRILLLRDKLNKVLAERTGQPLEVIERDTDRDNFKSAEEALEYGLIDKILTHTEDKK
#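 FRET quenching reversal measured ClpP activation: 10 microg/mL B. subtilis ClpP at pH 8 with the FRET-FV decapeptide, read at 430 nm after 320 nm excitation. The 20-min minus 0-min signal was scaled between DMSO/no-enzyme wells and ADEP (5.8 microM final).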
# DRD3 agonist = agonists of human D3 dopamine receptor; P35462; D3R DiscoveRx beta-arrestin cells, luminescence, 90 min; max activation, %; 410,000 compounds, 0.58% hits; in the data active = max activation above about 30%; also: 0% is about no effect
# Target sequence (P35462 whole entry, looked up): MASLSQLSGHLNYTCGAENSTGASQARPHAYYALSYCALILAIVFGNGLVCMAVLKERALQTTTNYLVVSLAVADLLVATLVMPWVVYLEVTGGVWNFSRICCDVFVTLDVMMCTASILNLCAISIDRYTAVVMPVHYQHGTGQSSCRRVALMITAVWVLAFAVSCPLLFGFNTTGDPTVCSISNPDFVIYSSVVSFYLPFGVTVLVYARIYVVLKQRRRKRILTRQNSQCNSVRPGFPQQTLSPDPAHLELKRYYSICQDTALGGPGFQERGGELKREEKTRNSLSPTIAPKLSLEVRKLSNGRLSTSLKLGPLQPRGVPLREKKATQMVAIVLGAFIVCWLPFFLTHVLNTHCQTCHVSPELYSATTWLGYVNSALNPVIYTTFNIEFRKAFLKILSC
#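 Agonist-mode cell screen: cells plated at 1500/well and incubated overnight at 37 °C, then exposed to library compounds for 90 min at 37 °C. Detection reagent was added for 30–60 min at room temperature, and luminescence was read.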
# TDP1 cell CPT = DT40-hTDP1 cell growth loss with CPT; 420,000 compounds, 12% hits; Potency, µM (titrated, usually from 46.2 µM), inactives show top-dose activity change, negative = growth inhibition, hits mostly inhibitors; chicken DT40 Tdp1-/-;hTDP1 cells + 20 nM CPT, ATP luminescence, 48 h; AID 686979; also: potency is read from the fitted curve at half-maximal effect; % is scaled to controls: 0 for no effect and ±100 for the full control effect; nearly all actives have a fitted effect of over 55% in size
#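 Chicken DT40 Tdp1-/- cells complemented with human TDP1, 400 cells/well, exposed to compounds plus 20 nM camptothecin for at least 48 h at 37 C; viability read as ATP content by CellTiter-Glo luminescence.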
# DRD3 antagonist = antagonists of human D3 dopamine receptor; P35462; D3R cells, DiscoveRx beta-arrestin luminescence, antagonist mode; hits give low values; max response, negative = inhibition, %; 360,000 compounds, 2.5% hits; AID 652054; in the data active = max response below about -50%; inconclusive = no clear call, values can overlap the other calls; also: % is scaled to controls: 0 for no effect and ±100 for the full control effect
#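 Cells expressing the human receptor were seeded at 1500 cells/well, incubated overnight at 37 degrees C in 5% CO2, then exposed to library compounds with dopamine controls for 90 minutes at 37 degrees C before luminescent detection.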
# TDP1 cell noCPT = qHTS for Inhibitors of human tyrosyl-DNA phosphodiesterase 1 (TDP1): qHTS in cells in absence of CPT; DT40 Tdp1-/- hTDP1 cells, no CPT, ATP luminescence, 48 h; Potency, µM (titrated, usually from 46.2 µM), inactives show at the highest dose activity change, negative = growth inhibition, usual class: inhibitors; 420,000 compounds, 15% hits; also: potency is read from the fitted curve at half-maximal effect; % is scaled to controls: 0 for no effect and ±100 for the full control effect; nearly all actives have a fitted effect of over 55% in size
#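 Chicken DT40 Tdp1-/- cells complemented with human TDP1, screened without camptothecin (DMSO vehicle only), 400 cells/well. Compounds pin-transferred, cells incubated at 37 °C for at least 48 hr. Growth read as ATP-dependent luminescence (CellTiter-Glo, 30 min at RT).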
# IL1B secr inh = inflammasome signaling inhibition, IL-1 beta readout | AID 743279 | THP-1 LPS/ATP IL-1B secretion, AlphaLISA, 16 h; hits give low values | activity change, % at 57.5 µM | 360,000 compounds, 4.7% hits; in the data active = activity change below about -50%; inconclusive = mostly about -30% to -49%; also: % is scaled to controls: 0 for no effect and ±100 for the full control effect
#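 THP-1 cells pretreated 1 hr with compounds (up to 57.5 uM final), then stimulated with LPS (250 ng/mL final) plus ATP (1.25 mM final); secreted IL-1B measured by AlphaLISA after 16 hr, decreased signal indicating inhibition.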
# An asterisk follows results filed as active; i = inactive; ? = inconclusive; · = no result shown; ! = a repeat was not active. Shown are actives, neighbours in structure and some others; about 21% of the full set was active somewhere. Unless noted, calls follow the shape of the dose curve; as a rule, active = well fitted inhibition curve with a large enough effect; inconclusive = small, poorly fitted or top-dose-only effect; inactive = flat fitted curve, though single readings scatter.
SMILES,ClpP mod,DRD3 agonist,TDP1 cell CPT,DRD3 antagonist,TDP1 cell noCPT,IL1B secr inh
CN(C)CCCN(C(=O)CCc1ccccc1)c1nc2ccc(Cl)cc2s1,-0.2%,-34.7,23.1µM*,-16.9,23.1µM*,·
Cc1cccc(C(=O)N[C@H](C(=O)Nc2nccs2)C(C)C)c1,-5.6%,2.4,-15.2%,11.9,-25.8%,12.2
CCCCNC(=O)c1nc(C2CCN(S(=O)(=O)c3ccccc3)CC2)oc1-c1cccc(C(F)(F)F)c1,-23.6%,7.7,?,15.4,-19.5%,-23.9
CCc1ccc(C(C)NC(=O)c2cccs2)cc1 (configuration not stated),·,13.3,-7.8%,1.6,-26.1%,6.6
COc1ccc(CCNC(=O)CSc2nnc3ccccn23)cc1,·,-17.0,0.3%,-3.7,-18.6%,0.0
Cc1ccc(-n2nnnc2SCC(=O)NCC2(N3CCOCC3)CCCCC2)cc1,-0.7%,5.2,?,10.6,?,3.8
CC(C)(C)c1nnc2sc(SCCN3C(=O)c4ccccc4C3=O)nn2c1=O,1.4%,-1.5,-13.3%,10.0,-0.6%,-5.5
O=c1cc(-c2ccccc2)c2ccc(O)cc2o1,·,-0.4,-15.6%,-8.3,?,-59.6*
Cc1noc(C)c1CCC(=O)NC1CCCN(Cc2ccc(CC(C)C)cc2)C1 (configuration not stated),0.2%,-6.2,18.4µM*,7.6,14.6µM*,-20.9
CN(C)CCNC(=O)c1ccc(CS(=O)(=O)c2c(Cl)cccc2Cl)o1,-0.5%,-3.2,-1.9%,-19.8,-7.0%,11.2
CC(=O)N1CCc2cc(Br)cc(S(=O)(=O)CCC(=O)N3CCN(c4cccc(C)c4C)CC3)c21,0.3%,4.6,16.4µM*,·,?,·
CCCCCn1nc(C(=O)N(CC(C)C)c2c(N)n(CCCC)c(=O)[nH]c2=O)c2ccccc2c1=O,-1.0%,-6.4,0.4%,-22.0,-3.0%,2.2
Cc1[nH]c2ccccc2c1C(=O)CN1C(=O)C(=O)N(CCC2=CCCCC2)C1=O,-0.3%,-5.1,-10.4%,-3.1,3.4%,0.0
COC(=O)N1C(=O)[C@](c2ccc(Cl)cc2)(C(C)C)N1C(=O)OC,-0.7%,-26.2,13µM*,-26.6,23.1µM*,·
CCN(CC)CCNC(=O)c1ccc2c(c1NCCO)C(=O)c1ccccc1C2=O,-1.8%,-8.6,16.4µM*,?,14.6µM*,-53.3*
CCOc1ccc(N2CC(C(=O)Nc3ccc(OC)c(S(=O)(=O)N4CCCCC4)c3)CC2=O)cc1 (configuration not stated),28.2µM*,-4.6,?,0.9,?,-1.4
CC(C)c1ccc(NC(=O)CSc2nc(=O)n(Cc3cccnc3)c3c2CCC3)cc1,0.5%,-16.3,?,·,25.9µM*,·
CCCC(=O)Nc1nc2ccc(S(=O)(=O)N3CCCCC3)cc2s1,1.4%,-5.1,1.3µM*,?,1.3µM*,29.8
O=C(C1CCN(S(=O)(=O)c2ccccc2)CC1)N1CCc2ccccc21,-3.8%,1.2,-25.3%,7.5,-22.1%,i
Cc1cc(C)cc(OCC(=O)NNC(=S)NC(=O)C2CC2)c1,-1.8%,-6.5,18.4µM*,-3.1,13µM*,82.5
N#CCc1cnc2ccccc2n1,·,-0.3,-26.6%,-24.0,-3.5%,11.2
O=S(=O)(c1ccc2nc(Nc3ccccc3)ccc2c1)N1CCCCC1,·,-16.9,?,-29.6,16.4µM*,-66.8*
O=C(c1cc2ccccc2o1)N1CCN(C/C=C/c2ccccc2)CC1,-2.1%,-18.6,14.6µM*,-78.1*,?,-54.5*
CCOC(=O)c1csc(NC(=O)c2cccs2)n1,2.0%,2.4,3.2%,-2.1,-19.3%,-19.0
Cc1nc2ccccc2c(=O)n1/N=C/c1ccccc1,-0.8%,1.2,-18.9%,6.6,-8.5%,10.3
SMILES,ClpP mod,DRD3 agonist,TDP1 cell CPT,DRD3 antagonist,TDP1 cell noCPT,IL1B secr inh
COC(=O)[C@H]1[C@@H](C)N(Cc2ccccc2)C(=O)N[C@H]1c1ccccc1,-1.2%,2.9,-15.0%,-54.8*,-14.6%,17.7
CC(=O)N1CCOc2cc(S(=O)(=O)N3CCN(c4ccccc4)CC3)c(Cl)cc21,-0.5%,-7.5,5.2%,-16.9,4.4%,-1.1
COc1cccc(NS(=O)(=O)c2ccc3[nH]cc(C(=O)N(C)Cc4ccco4)c(=O)c3c2)c1,-26.3%,-4.8,23.1µM*!,14.3,23.1µM*!,-3.4
COc1ccccc1-c1nnc(SCC(=O)Nc2ccc(N3CCOCC3)cc2)n1C,1.0%,-13.0,5.4%,7.4,-6.7%,3.5
CC(C)(C)S(=O)(=O)c1cnc(-c2ccc(Cl)cc2)nc1N,-0.6%,-5.0,1.5%,10.8,-23.6%,14.6
COc1ccc(S(=O)(=O)Nc2cccc(-c3ccc(N4CCC(C)CC4)nn3)c2)cc1OC,-4.6%,-6.2,?,·,?,·
O=C(CNC(=O)N1CC(=O)Nc2ccccc21)Nc1nccs1,-0.1%,3.9,-0.7%,5.4,11.8%,43.9
O=C(NCc1ccccc1Cl)C1CCN(S(=O)(=O)N2CCCCCC2)CC1,-0.8%,-6.0,?,-23.2,17.8µM*,-2.7
COc1ccc(OCc2nnc(SCC(=O)Nc3ccccc3C#N)o2)cc1,·,1.3,-12.0%,18.9,9.7%,12.0
NCCCCCC(=O)N/N=C/c1coc2ccccc2c1=O,17.8µM*,-6.7,6.0%,3.9,-12.8%,-1.1
CC1(C)CC(=O)C2=C(C1)Nc1cc(Cl)ccc1S2,?,30.7*,?,13.9,?,-2.9
Cc1cc(NCc2ccccn2)n2ncc(-c3ccccc3)c2n1,·,-8.4,0.164µM*,-2.2,0.146µM*,-7.5
COc1ccc(N2CCCC2=N)c(OC)c1,0.7%,-3.5,-0.6%,-12.7,-17.7%,-7.4
Cc1ccc(Cc2c(-c3ccc(Cl)cc3)nc3ccc(Cl)cn23)cc1,?,2.4,?,4.9,20.6µM*,6.2
O=C(C[C@@H]1C/C=C/CC[C@@H](Cc2ccc(F)cc2)C(=O)O[C@@H](c2ccccc2)CNC1=O)NCCO,1.2%,19.0,?,35.4,18.4µM*,-5.8
CC(CCc1ccccc1)NC(=O)CN1C(=O)NC2(CCCCC2)C1=O (configuration not stated),·,0.5,-5.1%,7.0,-12.2%,-10.4
COc1ccc(CCC(=O)Nc2ccc(C)c(S(=O)(=O)N(C)C)c2)cc1OC,1.4%,5.1,?,23.0,16.4µM*,17.7
N#Cc1cc(N2CCOCC2)nc2ccccc12,-5.8%,-6.1,-2.2%,-2.3,-20.8%,0.0
CCOC(=O)c1cccc(NC(=O)NC(C)c2c(-n3cccc3)sc3c2CCN(C)C3)c1 (configuration not stated),2.7%,-18.0,14.6µM*,·,16.4µM*,·
CCCNC(=S)NC1CC2CCCC(C1)N2Cc1ccc(F)cc1 (configuration not stated),0.0%,-19.0,?,-100.7*,18.4µM*,0.6
